Values joined by “and” are separate entries in the source; they are usually repeats but may differ in a detail not shown here. Equal entries are not always repeated. Inconclusive results are not listed. A call without a number means that no potency is given here. More than one record can exist for a structure, and the calls need not agree. Active and inactive are the calls of the source. Calls come from the whole dose curve; as a rule, active = well fitted curve in the direction sought with a large enough effect in the repeat runs; inconclusive = weak or mixed curves; inactive = no such curve, though single readings can be large; an effect the other way counts as inactive or inconclusive.
Potency is the fitted concentration of half-maximal effect.

Test system in the first experiment: not listed separately
As to the kind of experiment: qHTS assay to identify small molecule antagonists of the constitutive androstane receptor (CAR) signaling pathway - cell viability counter screen (AID 1224837). Note: nearly all actives have a fitted effect of over 45% in size. The note with it: HepG2-CYP2B6-hCAR viability, CellTiter-Fluor, 23 h, co-treated with 50 nM CITCO; series mostly up to 92.4 µM; activity change, negative = cytotoxicity: at the top concentration. The gist of the method: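 Viability was measured with CellTiter-Fluor in a HepG2 line carrying stably transfected hCAR and a CYP2B6-2.2kb construct. Cells were exposed for 23 hr at 37 C to 15 compound concentrations with 50 nM CITCO as agonist.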
A general note: qHTS replaces the single test concentration by a dilution series.
As to `C[N+](C)(C)CCO`, the Potency entry was “inactive”.

For the compound `c1ccc2c(c1)ccc1ncccc12`, the Potency entry is “inactive”.

Regarding `Cc1ccc2c(c1)C(=O)OC2=O`, the Potency result was “inactive”.

As for `c1ccc2cc3ccccc3cc2c1`, the Potency result was “inactive”.

In the case of `CNC[C@H](O)c1ccc(O)c(O)c1`, the Potency result is “inactive”.

As to `CCCCCC1C(=O)CCC1CC(=O)OC` (stereo not given), the Potency result is “inactive”.

On to `CC(=O)O[C@]1(C(C)=O)CC[C@H]2[C@@H]3C=C(Cl)C4=CC(=O)CC[C@]4(C)[C@H]3CC[C@@]21C`, for which the Potency entry was “inactive”.

As for `IC(I)I`, the Potency result is “inactive”.

Regarding `O=C1OC2(c3ccccc31)c1cc(I)c(O)c(I)c1Oc1c2cc(I)c(O)c1I`, the Potency was 15.4 µM (active) [middle of 4 runs].

As to `Oc1c(Cl)ccc(Cl)c1Cl`, the Potency result is “inactive”.

Take `OC[C@@H](O)[C@@H](O[C@@H]1O[C@H](CO)[C@H](O)[C@H](O)[C@H]1O)[C@H](O)[C@@H](O)CO`: the Potency result is “inactive”.

For the compound `C=CC(C)(O)CCC=C(C)C` (stereo not given), the Potency result is “inactive”.

For `C=C[C@@]1(C)CC(=O)[C@]2(O)[C@@]3(C)[C@@H](O)CCC(C)(C)[C@@H]3[C@H](O)[C@H](OC(C)=O)[C@@]2(C)O1`, the Potency result was “inactive”.

On to `C=CCNCC=C`, for which the Potency entry was “inactive”.

For the compound `CC(=O)OC(C)C`, the Potency entry was “inactive”.

With `O=C(O)CCCCCCCCCCCC(=O)O`, the Potency result was “inactive”.

Take `[O-]/[N+](=N\O)c1ccccc1`: the Potency result is “inactive”.

Regarding `NC[C@H](O)c1ccc(O)c(O)c1`, the Potency result is “inactive”.

`OC[C@H]1O[C@@H]2O[C@H]3[C@H](O)[C@@H](O)[C@@H](O[C@H]4[C@H](O)[C@@H](O)[C@@H](O[C@H]5[C@H](O)[C@@H](O)[C@@H](O[C@H]6[C@H](O)[C@@H](O)[C@@H](O[C@H]7[C@H](O)[C@@H](O)[C@@H](O[C@H]1[C@H](O)[C@H]2O)O[C@@H]7CO)O[C@@H]6CO)O[C@@H]5CO)O[C@@H]4CO)O[C@@H]3CO`: the “activity change, negative = cytotoxicity” value is 1.71% (inactive).

For another experiment, the target named is Nuclear receptor subfamily 1 group I member 3 (Homo sapiens) (UniProt Q14994). Kind of experiment: qHTS assay to identify small molecule antagonists of the constitutive androstane receptor (CAR) signaling pathway (AID 1224838).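 Note: HepG2 cells stably expressing hCAR with CYP2B6 luciferase reporter stimulated by CITCO; nearly all actives have a fitted effect of over 40% in size.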 Particulars: HepG2-CYP2B6-hCAR luciferase, CITCO-stimulated, 24 h; series mostly up to 92.4 µM; activity, negative = inhibition: at the top concentration. The gist of the method: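 Antagonist mode used CITCO at a final 50 nM to activate CAR in human hepatoma HepG2 cells carrying stable hCAR and a 2.2 kb CYP2B6 promoter-luciferase construct. Compounds were tested at 15 concentrations over 24 h, with luminescence as the end point.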
Sequence of Nuclear receptor subfamily 1 group I member 3 (Homo sapiens) (Q14994 whole entry, looked up): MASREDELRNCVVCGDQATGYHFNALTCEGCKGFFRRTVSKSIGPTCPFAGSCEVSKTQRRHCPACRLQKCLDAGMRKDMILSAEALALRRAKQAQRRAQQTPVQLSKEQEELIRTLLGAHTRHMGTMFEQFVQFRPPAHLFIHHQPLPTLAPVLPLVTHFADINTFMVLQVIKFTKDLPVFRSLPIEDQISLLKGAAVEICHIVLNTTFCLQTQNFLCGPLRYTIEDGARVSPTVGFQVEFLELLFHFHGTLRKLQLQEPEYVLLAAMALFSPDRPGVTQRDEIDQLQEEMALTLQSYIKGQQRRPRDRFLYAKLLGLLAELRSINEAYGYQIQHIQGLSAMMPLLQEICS
Take `COc1ccc2nc(N)sc2c1`: the Potency result was “inactive”.

As for `C[N+](C)(C)CCO`, the Potency result is “inactive”.

Turning to `c1ccc2c(c1)ccc1ncccc12`, the Potency entry was “inactive”.

Consider `Cc1ccc2c(c1)C(=O)OC2=O`, for which the Potency result was “inactive”.

As to `c1ccc2cc3ccccc3cc2c1`, the Potency entry was “inactive”.

As to `CNC[C@H](O)c1ccc(O)c(O)c1`, the Potency result is “inactive”.

For the compound `C=CCOC(=O)C(=C)C`, the Potency result is “inactive”.

Consider `C=C1C[C@H]2[C@@H]3C=C(C)C4=CC(=O)CC[C@]4(C)[C@H]3CC[C@]2(C)[C@@]1(OC(C)=O)C(C)=O`, for which the Potency entry is “inactive”.

For the compound `CC(=O)O[C@]1(C(C)=O)CC[C@H]2[C@@H]3C=C(Cl)C4=CC(=O)CC[C@]4(C)[C@H]3CC[C@@]21C`, the Potency entry is “inactive”.

As for `CC(=O)Nc1ccc2c(c1)Cc1cc(NC(C)=O)ccc1-2`, the Potency entry was “inactive”.

For `Nc1ccc2c(c1)C(=O)c1ccccc1C2=O`, the Potency entry was “inactive”.

`C[C@]12CC[C@@H]3c4ccc(O)cc4CC[C@H]3[C@@H]1CC[C@H]2O`: the Potency entry was “inactive”.

Take `O=C1OC2(c3ccccc31)c1cc(I)c(O)c(I)c1Oc1c2cc(I)c(O)c1I`: the Potency is 6.13 µM (active) and inactive and 14.8 µM (active).

Consider `Oc1c(Cl)ccc(Cl)c1Cl`, for which the “activity, negative = inhibition” value is 26.2% (inactive).

On to `Nc1cc(Cl)c(N)c(Cl)c1`, for which the “activity, negative = inhibition” value was 75.3% (inactive).

Regarding `OC[C@@H](O)[C@@H](O[C@@H]1O[C@H](CO)[C@H](O)[C@H](O)[C@H]1O)[C@H](O)[C@@H](O)CO`, the Potency result is “inactive”.

Consider `C[C@]12CC[C@@H]3c4ccc(O)cc4CC[C@H]3[C@@H]1CC[C@@H]2O`, for which the Potency entry is “inactive”.

Consider `C=CC(C)(O)CCC=C(C)C` (stereo not given), for which the Potency result was “inactive”.

Regarding `C=C[C@@]1(C)CC(=O)[C@]2(O)[C@@]3(C)[C@@H](O)CCC(C)(C)[C@@H]3[C@H](O)[C@H](OC(C)=O)[C@@]2(C)O1`, the Potency was 27.3 µM (active) and inactive.

`C=C[Si](OCCOC)(OCCOC)OCCOC`: the Potency result is “inactive”.

On to `c1ccc2c(c1)[nH]c1ccccc12`, for which the Potency result was “inactive”.

As to `Clc1ccc(Sc2cc(Cl)c(Cl)cc2Cl)cc1`, the Potency result is “inactive”.

On to `[O-]/[N+](=N\O)c1ccccc1`, for which the Potency result was “inactive”.

`COc1ccc(-c2coc3cc(O)cc(O)c3c2=O)cc1`: the Potency result is “inactive”.

Take `OC[C@H]1O[C@@H]2O[C@H]3[C@H](O)[C@@H](O)[C@@H](O[C@H]4[C@H](O)[C@@H](O)[C@@H](O[C@H]5[C@H](O)[C@@H](O)[C@@H](O[C@H]6[C@H](O)[C@@H](O)[C@@H](O[C@H]7[C@H](O)[C@@H](O)[C@@H](O[C@H]1[C@H](O)[C@H]2O)O[C@@H]7CO)O[C@@H]6CO)O[C@@H]5CO)O[C@@H]4CO)O[C@@H]3CO`: the “activity, negative = inhibition” value is 2.82% (inactive).

As to `Nc1ccc(N)c(Cl)c1`, the Potency result is “inactive”.

With `Nc1ccc2c(O)cc(S(=O)(=O)O)cc2c1`, the Potency was 3.86 µM (active) and 686 nM (active).

Another experiment has the same target. Kind of experiment: qHTS assay to identify small molecule agonists of the constitutive androstane receptor (CAR) signaling pathway (AID 1224839). Note: nearly all actives have a fitted effect of over 15% in size. Particulars: HepG2 hCAR CYP2B6-luciferase, agonist mode, 24 h; series mostly up to 92.4 µM; activation: at the top concentration. The gist of the method:
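Using human hepatoma HepG2 cells engineered with hCAR and a CYP2B6-2.2kb reporter, 15-concentration compound series were incubated 24 h alongside PK11195 at 0.75 uM final, with luminescence quantified afterwards.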
Regarding `C[N+](C)(C)CCO`, the Potency entry is “inactive”.

As to `c1ccc2c(c1)ccc1ncccc12`, the Potency is 54.1 µM (active) and 48.6 µM (active).

For `CNC[C@H](O)c1ccc(O)c(O)c1`, the Potency result is “inactive”.

Consider `C=CCOC(=O)C(=C)C`, for which the Potency result is “inactive”.

On to `CC(=O)O[C@]1(C(C)=O)CC[C@H]2[C@@H]3C=C(Cl)C4=CC(=O)CC[C@]4(C)[C@H]3CC[C@@]21C`, for which the Potency entry was “inactive”.

Take `Nc1ccc2c(c1)C(=O)c1ccccc1C2=O`: the Potency is 1.34 µM (active) and 969 nM (active).

Turning to `Nc1cc(Cl)c(N)c(Cl)c1`, the “activation” value is -10.1% (inactive).

On to `OC[C@@H](O)[C@@H](O[C@@H]1O[C@H](CO)[C@H](O)[C@H](O)[C@H]1O)[C@H](O)[C@@H](O)CO`, for which the Potency entry is “inactive”.

In the case of `Nc1ccc2c(O)cc(S(=O)(=O)O)cc2c1`, the Potency entry is “inactive”.

For the origin of these results see PubChem BioAssay (Tox21).
